Screening data deposited in PubChem by National Center for Advancing Translational Sciences (NCATS).
HCMV antiviral – blocks human cytomegalovirus replication. AID 1259415. 410,000 tested, 4.5% active. HFF cells, HCMV-luciferase reporter, 72 h; stronger effect = lower value. activity change, negative = inhibition, % at 57.5 µM; in the data active = activity change below about -60%; inconclusive = no clear call, values can overlap the other calls; inactive = above about -39%
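HFF cells seeded 16 h at 37C, treated with compounds, infected with luciferase-reporter HCMV at MOI 1 PFU/cell; luciferase read at 72 h post infection, normalized to buffer-only and Salinomycin controls.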
HCV inh – blocks hepatitis C virus | 340,000 tested, 3.4% active | AID 651820 | Potency, µM (highest dose often 41.8 µM), without a hit: at the highest dose activity change, negative = inhibition, actives largely listed as inhibitors | Huh7.5.1 HCVcc-Cre infection, luciferase reporter, 44 h; also: potency is read from the fitted curve at half-maximal effect
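After 44 h co-culture of compound, cells and HCVcc-Cre (~0.5 moi), substrate is added for 15 min at room temperature and luciferase measured over 15 sec. Cells were seeded at 1,000/well and pre-cultured 4 h.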
Lassa entry inh – Lassa virus entry inhibition; Lassa virus pseudotype entry inhibition, cell reporter; Potency, µM (doses to about 37.9 µM), for the others: top-dose activity change, negative = inhibition, hits mostly inhibitors; AID 540256; 300,000 tested, 1.2% active; calls by dose curve; tested in HEK293 cells; also: potency is read from the fitted curve at half-maximal effect; nearly all actives have a fitted effect of over 50% in size
Pf growth 48h – inhibits P. falciparum growth in the first generation, 48 h | P. falciparum luciferase growth in erythrocytes, 48 h | Potency, µM (titrated, usually from 28.7 µM), for the others: top-dose activity change, negative = inhibition, hits mostly inhibitors | 310,000 tested, 5.9% active; also: potency is read from the fitted curve at half-maximal effect
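Luciferase-expressing P. falciparum in infected erythrocytes (2% hematocrit, 0.1% parasitemia final) in RPMI 1640/0.5% Albumax were exposed to compound for 48 hours at 37 C, 5% CO2; growth read as luminescence.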
Pf growth 96h – inhibits malaria parasite growth, 96 h | P. falciparum luciferase reporter growth, 96 h | Potency, µM (series often up to 28.7 µM), for the others: at the highest dose activity change, negative = inhibition, hits mostly inhibitors | 320,000 tested, 6.9% active; also: potency is read from the fitted curve at half-maximal effect
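P. falciparum expressing integrated firefly luciferase grown in erythrocytes (2% hematocrit, 0.05% parasitemia final) with compounds for 96 hours at 37 C, 5% CO2. Growth inhibition read as loss of luminescence after adding luciferase detection reagent.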
MARV entry inh – blocks Marburg virus binding to or entry into cells; Marburg virus pseudotyped entry inhibition, cell reporter; Potency, µM (doses to about 37.8 µM), for inactives: at the top dose activity change, negative = inhibition, hits mostly inhibitors; 300,000 tested, 1.8% active; AID 540276; calls by dose curve; tested in HEK293 cells; also: potency is read from the fitted curve at half-maximal effect
Active calls of the source: *; i = inactive; ? = inconclusive; . = no result shown; [ ] = dose if it differs, or a comment. In the library only some 14% were active in any assay of this set; here they are far more common. Unless noted, calls follow the shape of the dose curve; as a rule, active = well fitted inhibition curve with a large enough effect; inconclusive = small, poorly fitted or top-dose-only effect, or another doubt; inactive = no such curve, though single readings can be large or run the other way. % is scaled to controls: 0 for no effect and ±100 for the full control effect.

SMILES | HCMV antiviral | HCV inh | Lassa entry inh | Pf growth 48h | Pf growth 96h | MARV entry inh
Cc1cc(NCc2ccccc2)n2ncc(-c3ccccc3)c2n1 | 11 | ? | ? | 164% | 156% | ?
CCOc1ccc(CCN2C(=S)N([C@@H](Cc3ccc(O)cc3)CN3CCC[C@@H]3CN3C(=S)NC[C@@H]3CC(C)C)C[C@@H]2CC(C)C)cc1 | -35 | . | . | . | . | .
Cc1cc(NS(=O)(=O)c2ccc(NC(=O)COc3c(C)ccc(C)c3C)cc2)nc(C)n1 | 10 | . | 23%[46.1 µM] | . | . | 8%[46.1 µM]
CCOC(=O)C1=C(C)NC(C)=C(C(=O)OCC)C1c1sccc1C | -19 | -15% | -5% | 5.2µM* | 49% | ?
COc1ccc(C(=O)/C=C2/c3ccccc3CC(C)(C)N2C)cc1 | 6 | . | -38%[14.3 µM] | 27% | 138% | ?
COc1cc(NC(=O)N2CCNC2=O)cc(C(=O)Nc2cccc(C(F)(F)F)c2)c1 | -31 | ? | . | ? | 27% | .
Cc1ccc(S(=O)(=O)N2CCN(c3ncccn3)CC2)cc1C | 4 | -3% | -17%[46.1 µM] | . | . | ?
C=C(CCN1C=C(C(=O)OCC)C(c2ccccc2)NC1=O)c1ccc(Cl)cc1 (configuration not stated) | . | . | . | . | . | 14%[14.2 µM]
OCCCNc1ncnc2oc(-c3ccccc3)c(-c3ccccc3)c12 | -17 | ? | . | 3%[0.00184 µM] | ? | .
Cc1ccc(F)cc1NC(=O)CCc1c(C)nn(-c2ccc(N3CCCC3)nn2)c1C | -25 | . | 4%[46.1 µM] | . | . | .
COc1ccc(/C=C/C2=CCN(Cc3ccc(OC)cc3)CC2)cc1 | ? | -22% | -16%[46.1 µM] | -25% | ? | 4.5µM*
CC(C)C[C@H]1CNC(=S)N1C[C@H]1CCCN1C[C@H](Cc1ccc(O)cc1)N1C[C@H](Cc2ccccc2)N(CCc2ccccc2)C1=S | -11 | . | . | . | . | .
CCn1nnc(NC(=O)c2ccc([N+](=O)[O-])o2)n1 | -17 | -11% | -14% | 20%[5.75 µM] | i | -1%[46.1 µM]
Cc1ccc(SCc2cc(=O)[nH]c(N3CCN(Cc4ccc5c(c4)OCO5)CC3)n2)cc1 | -63* | 0% | 8% | 4% | . | 3%[46.1 µM]
COc1ccc(C(=O)N2CCCC(C(N)=O)C2)cc1S(=O)(=O)N1CCOCC1 (configuration not stated) | 60 | 12% | . | -4% | 2% | .
COc1ccc(NC(=O)C2CCC(N3C(=O)C4C5C=CC(C5)C4C3=O)CC2)cc1 (configuration not stated) | 59 | 5% | 7% | ? | . | 17%[46.1 µM]
O=C(NC1CC1)c1cccc(NC(=O)C2CCN(S(=O)(=O)c3ccccc3C(F)(F)F)CC2)c1 | 8 | . | . | . | . | .
CC1=C(C(=O)Nc2ccc(Cl)cc2)C(c2ccccc2C)n2ncc(C(=O)Nc3ccc(C)cc3)c2N1 (configuration not stated) | -32 | . | ? | . | . | 5.6µM*
Cn1c(O)c(C=Nc2ccc(Br)cc2)sc1=O | -12 | -7% | . | 51% | 114% | .
CC(=O)N/N=C/c1cc([N+](=O)[O-])ccc1OCCOc1ccccc1 | 0 | ? | 0% | 2% | 6.6µM* | -14%
CC[N+](CC)(CC)CCOc1ccc(/C=C/c2ccccc2)cc1 | -99* | ? | . | 0.29µM* | 0.74µM* | .
CC(=O)Nc1ccc(NC(=O)Cn2c(CC(=O)N3CCCC3)nc3ccccc32)cc1 | -88* | 7% | -10% | 4% | -4% | 16%
O=C(NC(=S)Nc1cc(-c2nc3ccccc3[nH]2)ccc1Cl)c1ccc2c(c1)OCO2 | -76* | ? | ? | 4.7µM* | ? | -27%
CCOC(=O)Cn1c(S(=O)(=O)Cc2ccc(F)cc2)nc(-c2ccccc2)c1-c1ccccc1 | -78* | ? | 2.6µM* | 13µM* | 9.3µM* | 4.1µM*
CCNC(=O)/C(C#N)=C/c1c(N(Cc2ccccc2)Cc2ccccc2)nc2ccccn2c1=O | ? | 11µM* | ? | 3.7µM* | 13µM* | ?
COC(=O)C1=C(c2ccc(F)cc2OCc2ccccc2)C[C@@H]2CC[C@H]1N2C(=O)NC1CCN(Cc2ccccc2)CC1 | -7 | ? | . | 13µM* | ? | .
